Data published in ChEMBL document CHEMBL4513216, “Probing the Open Global Health Chemical Diversity Library for Multistage-Active Starting Points for Next-Generation Antimalarials” (ACS Infect Dis, 2020).
Out of some 69,000 compounds screened, about 8,600 (12%) showed an effect of 50% or more. The sample holds strong results, similar compounds and a random draw of the others, so the mix is not that of the screen.

Each compound was assayed on Plasmodium berghei (assay: Screen against P. berghei liver stage (PbLuc), transformed with Luciferase, at 10uM). Details: tested at 10 uM.
Format: functional, HepG2

Row | SMILES | INHIBITION
1 | COc1ccccc1OC1(C(=O)O)CCN(c2ccccn2)CC1 | 40.5%
2 | CC(C)CN1CCC(NC(=O)c2ccc(F)cc2I)CC1 | 50.1%
3 | Cc1cnc(N2CCN(C(C)C(N)=O)CC2)nc1 (stereo unspecified) | 19%
4 | CC1=Nc2c(c(=O)[nH]n2C(C)C)C(c2ccc3ncccc3c2)S1 (stereo unspecified) | 80%
5 | CCC1CN(CC(=O)NCC(C)C)CCO1 (stereo unspecified) | 30.9%
6 | Cc1nc([C@H]2C[C@@H]3CCN(Cc4scnc4C)C[C@H]3O2)no1 | 88%
7 | COC(=O)c1ccc(N2CCN(C(=O)c3ccc(O)nc3)C(C)C2)cc1 (stereo unspecified) | 2.97%
8 | COCCC(=O)NCc1ccc(-c2ccccc2C(=O)O)cn1 | 5.23%
9 | Cn1ccc(C(=O)N2CCOC(c3ccccc3)C2)cc1=O (stereo unspecified) | 50.5%
10 | COCC(=O)NCCCn1nc2ccccn2c1=O | 19.7%
11 | COc1ccccc1OCCCN1CC=C(c2cnn(C)c2)CC1 | 30.1%
12 | Cc1ncc(-c2ccnc(NCCO)n2)c(C2CCCCC2)n1 | 79.7%
13 | O=C(CN1CCOC(CNc2cccnn2)C1)NCc1ccccn1 (stereo unspecified) | 23.5%
14 | CC(C)c1nnc(NC(=O)NCc2cccnc2NCCN(C)C)s1 | 25.7%
15 | Cc1cc(C)cc(OCC(=O)N2CCCC2)c1 | -55.3%
16 | CC(C)N1CCC(N2CCN(C3CCCCC3)CC2CCO)CC1 (stereo unspecified) | 22%
17 | Cc1cnn(CC2CCCCN2C(=O)c2ccc3c(c2)COC3)c1 (stereo unspecified) | -18%
18 | CC(C)Oc1ncc(C(=O)N2CCC(NC(=O)C3CC3)CC2)cc1Cl | -13.2%
19 | c1cc(CN2CC[C@H]3O[C@@H](COCC4CCOCC4)CC[C@H]32)ccn1 | 52%
20 | COCCn1ccc(NCc2cc3cc(F)ccc3o2)n1 | 5.58%
21 | Cc1ccc(NC2CCN(C(=O)c3n[nH]c4ccccc34)CC2)nn1 | 11%
22 | O=C(NCCn1ccnc1)N1CCCC1c1ccc2c(c1)OCCO2 (stereo unspecified) | -1.25%
23 | O=C(C1CCCC1)N1CCC(Nc2ccncn2)CC1 | 49.9%
24 | Cc1cc(SCC(=O)O)nc2nn(CC(F)F)c(C)c12 | 96%

Row | SMILES | INHIBITION
25 | COCCN1CCOCC12CCN(C(=O)c1c[nH]c3ccccc13)CC2 | 57.9%
26 | CN1CCOC(c2cncc(CCC(N)=O)n2)C1 (stereo unspecified) | -0.232%
27 | Cc1nc(C)c(S(=O)(=O)NC(=O)c2ccoc2)s1 | 64.4%
28 | COc1cnc(C2(O)CCN(C(=O)c3ccncc3)CC2)c(OC)n1 | 37.5%
29 | O=C(C[S+]([O-])Cc1ccc(F)cc1)N1CCc2sccc2C1 (stereo unspecified) | 80.3%
30 | Cc1nn(C)c(C)c1CCC(=O)N(C)Cc1ccc2nsnc2c1 | -18.3%
31 | Cn1c(C2CC2)nc2c1CCN(CCOc1cccc(F)c1)C2 | 11.9%
32 | CC(C)(C)c1ccc(-c2n[nH]c3c2CN(CC2CCOC2)CC3)cc1 (stereo unspecified) | 44.3%
33 | COCC1CN(C(=O)CS(C)(=O)=O)Cc2ncn(CC3CC3)c21 (stereo unspecified) | 50%
34 | COc1ccccc1-c1ncc(CN2CCC3(CCNCC3)CC2)cn1 | 25%
35 | CC(C)(C)c1cn(C2CCN(C3CCSC3)CC2)nn1 (stereo unspecified) | 70.9%
36 | Cc1ccc(-n2cc(C(=O)N3CCn4c(C)nnc4C3)nn2)cc1 | 15.9%
37 | Cn1cccc1C(=O)N1CCCC(Cn2cc(CO)nn2)C1 (stereo unspecified) | -2.39%
38 | Cc1cc(C)c2nc(CN3CCC(CN)C3)cc(O)c2c1 (stereo unspecified) | -8.75%
39 | Cc1cnn(CCNCc2ccc(C#N)cc2)c1 | 6.8%
40 | CCCn1[nH]c(CNc2cccc(Cl)c2)nc1=O | 46.4%
41 | c1cnc(N2CCCC(Cc3nccs3)C2)nc1 (stereo unspecified) | 11.685%
42 | CCc1ccc(C2CCCN2C(=O)CNC(=O)CCC(C)C)o1 (stereo unspecified) | 64.8%
43 | CC(CNC1CCN(c2ccccn2)CC1)Oc1ccc(F)cc1 (stereo unspecified) | 65.4%
44 | COc1ccccc1CC(=O)N1CCCC(c2cc(C)[nH]n2)C1 (stereo unspecified) | -24.2%
45 | CC(=O)c1ccc(N2CCCC(CO)(CCOc3ccccc3)C2)nc1 (stereo unspecified) | 70.1%
46 | COc1ccc(NC(=O)N(C)Cc2ccco2)cn1 | 0.705%
47 | Cc1ccccc1CNC(=O)CNc1ccc(OC2CCOC2)cc1 (stereo unspecified) | -6.97%
48 | CC1(c2ncc(CN3CCSCC3)cn2)CCCCO1 (stereo unspecified) | 40.95%

Row | SMILES | INHIBITION
49 | O=C(NS(=O)(=O)c1c(Cl)cccc1Cl)c1cccc2c1OCCO2 | 12.3%
50 | CO[C@@H]1CCN(Cc2ccoc2)C[C@@H]1Cc1ccccc1 | 51.4%
51 | CN(c1ccc(C(=O)NCCCN2CCOCC2)c(Cl)c1)S(C)(=O)=O | 46.8%
52 | CCc1ccccc1CNC(=O)NCc1cnn(C)c1 | 13.9%
53 | COCCOc1cccc(C(=O)N2CCCC(n3ccnc3)C2)c1 (stereo unspecified) | 33.7%
54 | Cc1noc(C)c1CN1CCc2c(CNc3nccs3)n[nH]c2C1 | 46.6%
55 | Cc1cc2c(=O)n(CCSc3cnn[nH]3)cnc2s1 | 36.7%
56 | Cc1ncnc2c1CCN(Cc1nccs1)CC2 | 8.85%
57 | CCc1noc(CN2CCCC2c2noc(C3CC3)n2)n1 (stereo unspecified) | 27.4%
58 | O=C1CC(c2ccncc2)C2(CCN(CCO)CC2)N1 (stereo unspecified) | 47.8%
59 | CN(Cc1nc(C2CC2)no1)C(=O)CN1CC(c2ccccc2)CC1=O (stereo unspecified) | 3.96%
60 | CC1c2ncc(CN3CCN(C)CC3)n2CCN1Cc1ccsc1 (stereo unspecified) | 27.3%
61 | CNC(=O)[C@@H]1COC[C@H]2CN(C(=O)c3cccc(OC)c3)C[C@H]21 | 33.4%
62 | O=C(Cc1ccccc1)NCCNC(=O)c1scnc1Cl | 46.2%
63 | COc1ccc(C(=O)COc2coc(CN3CCSCC3)cc2=O)cc1 | 15.1%
64 | CCN1CCC2(CC1)C(=O)N(c1ccc(C)nc1)CCN2CC(C)C | 36.4%
65 | Cc1noc([C@H]2COC[C@H]3CN(C(=O)Cc4cccc(F)c4)C[C@H]32)n1 | 38.5%
66 | Cc1noc([C@@H]2C[C@H]3OCC[C@H]3N(S(=O)(=O)N(C)C)C2)n1 | -13%
67 | CCc1ccc(CN2CCN(c3cccc(OC)c3)C(=O)C2)nc1 | -8.99%
68 | CN(C)CCN(Cc1ccc(Cl)cc1)C(=O)c1ccncc1 | 10.6%
69 | O=C(c1cnccn1)N1CCOC2(CCN(Cc3ccsc3)CC2)C1 | 13.7%
70 | O=c1[nH]c2cn(-c3cccc(Cl)c3)c(=O)n2[nH]1 | -14.9%
71 | CSc1ccc(CNC2CCCc3c2cnn3C)cc1 (stereo unspecified) | -46.8%
